Source: PubChem (National Center for Advancing Translational Sciences (NCATS))
ELG1 genotox = qHTS screen for small molecules that induce genotoxicity in human embryonic kidney (HEK293T) cells expressing luciferase-tagged ELG1 | HEK293T ELG1-luciferase reporter, luminescence, 16 h | Potency, µM (titrated, usually from 46 µM), most hits filed as activators | hit rate 1.3% among 330,000; note: nearly all actives have a fitted effect of over 60% in size
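Step 1: seed 2,000 HEK293T ELG1-luciferase cells per well. Step 2: add compound or DMSO, incubate 16 hr at 37 °C. Step 3: ONE-Glo, 30 min at room temperature, read luminescence.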
NPC1 prom act = qHTS Assay for NPC1 Promoter Activators. Huh7 NPC1 promoter luciferase reporter, 24 h. Potency, µM (doses to about 9.22 µM), usual class: activators. hit rate 2.4% among 320,000. AID 485313, 2010; note: nearly all actives have a fitted effect of over 60% in size
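NPC1 promoter–luciferase Huh7 cells; 24 h compound; luminescence.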
FLuc counter = qHTS profiling assay for firefly luciferase inhibitor/activator using purifed enzyme and Km concentrations of substrates (counterscreen for miR-21 project); Luciferin 4-monooxygenase (Photinus pyralis), P08659; purified FLuc, Km substrates, luminescence inhibition; Potency, µM (highest dose often 57.5 µM), actives largely listed as inhibitors; hit rate 6.9% among 360,000; AID 588342, 2011; note: nearly all actives have a fitted effect of over 55% in size
Target sequence (P08659 whole entry, looked up): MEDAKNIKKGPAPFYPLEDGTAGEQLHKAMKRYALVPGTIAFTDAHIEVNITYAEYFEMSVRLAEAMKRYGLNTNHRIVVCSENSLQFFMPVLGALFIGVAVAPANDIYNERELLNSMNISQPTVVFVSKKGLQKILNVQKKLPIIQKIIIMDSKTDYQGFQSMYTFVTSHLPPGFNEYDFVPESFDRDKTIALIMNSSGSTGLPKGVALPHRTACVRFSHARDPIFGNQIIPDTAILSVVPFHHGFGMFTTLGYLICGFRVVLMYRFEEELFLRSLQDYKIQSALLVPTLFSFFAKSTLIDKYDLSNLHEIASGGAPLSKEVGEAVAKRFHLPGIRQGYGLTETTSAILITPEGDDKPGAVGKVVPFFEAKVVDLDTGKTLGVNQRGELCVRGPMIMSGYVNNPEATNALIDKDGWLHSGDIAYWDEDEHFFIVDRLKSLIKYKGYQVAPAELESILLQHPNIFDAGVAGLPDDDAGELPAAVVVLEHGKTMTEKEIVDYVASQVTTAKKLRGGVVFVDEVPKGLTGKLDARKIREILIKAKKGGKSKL
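Biochemical qHTS of compounds, final roughly 60 µM downward over six points, against 10 nM purified firefly luciferase using Km concentrations of substrates (10 uM D-luciferin, 10 uM ATP) in Tris acetate pH 7.5 buffer; luminescence output.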
Rab9 promoter act = qHTS Assay for Rab9 Promoter Activators. Potency, µM (highest dose often 9.22 µM), most hits filed as activators. AID 485297, 2010. Huh7 Rab9 promoter-luciferase reporter, luminescence, 24 h. hit rate 2.8% among 320,000; note: nearly all actives have a fitted effect of over 60% in size
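Huh7 cells stably carrying a Rab9 promoter-luciferase reporter, 1500 cells per well in OP-MEM I with 10% FBS, treated with compound 24 hours at 37C. Luciferase activity read by luminescence after 10 minutes with Amplite reagent.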
ELG1 repair inh = qHTS screen for small molecules that inhibit ELG1-dependent DNA repair in human embryonic kidney (HEK293T) cells expressing luciferase-tagged ELG1. HEK293T ELG1-luciferase reporter, luminescence, 16 h; DNA damage induced by 5-fluorouridine. Potency, µM (doses to about 46.1 µM), actives largely listed as inhibitors. hit rate 2.3% among 330,000; note: nearly all actives have a fitted effect of over 55% in size
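In this reporter screen, reduction of luminescence relative to DMSO vehicle indicated activity. Compounds and 5-fluorouridine were added together to 2,000 cells per well, incubated for 16 hr at 37 °C, then developed with ONE-Glo.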
SMN2 splice enh = qHTS Assay for Enhancers of SMN2 Splice Variant Expression; Potency, µM (top dose mostly 46.1 µM), actives largely listed as activators; hit rate 2.8% among 210,000; AID 1458, 2008; HEK293 SMN2-luciferase splicing reporter, luminescence, 30-36 h; note: nearly all actives have a fitted effect of over 55% in size
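HEK293 cells carry an SMN2 minigene-luciferase reporter in which exon 7 inclusion puts luciferase in frame. Cells were seeded at 2000 cells/well, attached for 10-12 hours, then exposed to compounds for 30-36 hours at 37C before ONE-Glo luminescence.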
Numbers stand for hits; [ ] = another dose, or the depositor's remark. Only some compounds are listed: those with a hit (about 9.4% of all), similar ones and a draw of the others. Calls come from the whole dose curve; as a rule, active = well fitted curve in the direction sought with a large enough effect; inconclusive = small, poorly fitted or top-dose-only effect, or another doubt; inactive = no such curve, though single readings can be large; an effect the other way counts as inactive or inconclusive.

Screening CC(C)Cc1cc(C(=O)Nc2ccc(F)cc2F)no1 returned ELG1 genotox 16µM, NPC1 prom act inactive, FLuc counter 11µM, Rab9 promoter act inactive, ELG1 repair inh inconclusive and SMN2 splice enh inactive.
Screening COc1cc(OC)cc(OC(=O)c2ccc3c(=O)n4c(nc3c2)CCC4)c1 returned ELG1 genotox inactive, NPC1 prom act inactive, FLuc counter 15µM, Rab9 promoter act inactive and ELG1 repair inh inactive.
O=[N+]([O-])c1ccc(-c2nc(Nc3cccc(O)c3)c3ccccc3n2)cc1 was read as ELG1 genotox inactive, NPC1 prom act inactive, FLuc counter inactive, Rab9 promoter act inactive[1.84 µM] and ELG1 repair inh inconclusive.
Screening COc1cccc(/C=C2\C(=O)C(=O)c3ccccc32)c1 returned ELG1 genotox inactive, NPC1 prom act inactive, FLuc counter 21µM, Rab9 promoter act inactive, ELG1 repair inh inconclusive and SMN2 splice enh inactive.
For COc1cccc(CNC(=O)c2cc3c(s2)-c2c(C)cccc2OC3)c1 the results were FLuc counter inactive and SMN2 splice enh inactive.
`Oc1ccc2cc(SSc3ccc4cc(O)ccc4c3)ccc2c1` gave SMN2 splice enh inactive.
CC(C)c1cnc2c(c1SCc1cccc(F)c1)c(=O)n(C)c(=O)n2C was read as FLuc counter inactive.
Screening COc1cc(/C=C2\SC(=S)N(CCC(=O)N3CCN(C)CC3)C2=O)cc(OC)c1OC returned ELG1 genotox inactive, NPC1 prom act inactive, FLuc counter inactive, Rab9 promoter act inactive and ELG1 repair inh inactive.
`CS(=O)(=O)Nc1ccc(C2=NN(S(C)(=O)=O)C(c3ccc4c(c3)OCO4)C2)cc1` (configuration not stated) gave ELG1 genotox inconclusive, NPC1 prom act 3.2µM, FLuc counter 9.5µM, Rab9 promoter act 2.5µM, ELG1 repair inh inconclusive and SMN2 splice enh 11µM.
CCOC(=O)/C(C#N)=C\c1c(OCC)n(CC)c2ccccc12 was read as ELG1 genotox inactive, NPC1 prom act inactive, FLuc counter inactive, Rab9 promoter act inactive, ELG1 repair inh inconclusive and SMN2 splice enh inactive.
Screening O=C(c1ccco1)N1N=C(c2ccccc2)CC1c1ccc2nccnc2c1 (configuration not stated) returned ELG1 genotox inactive, NPC1 prom act inactive, FLuc counter 16.9µM, Rab9 promoter act inactive and ELG1 repair inh inactive.
`COc1cccc2sc(N(Cc3cccnc3)C(=O)C3CCCCC3)nc12` gave FLuc counter inactive.
Screening O=C(O)c1cccc(Cn2c(Cl)c(/C=N/NC(=O)c3ccccc3O)sc2=O)c1 returned ELG1 genotox inactive, NPC1 prom act inactive, FLuc counter 19µM, Rab9 promoter act inactive and ELG1 repair inh inactive.
`Cc1ccc(NC(=O)Nc2cccc([N+](=O)[O-])c2)cc1F` gave ELG1 genotox inactive, NPC1 prom act inconclusive, FLuc counter 11µM, Rab9 promoter act inactive and ELG1 repair inh inconclusive.
For COc1ccc(-c2nnc(SCC(=O)Nc3cc(OC)ccc3OC)nc2-c2ccc(OC)cc2)cc1 the results were FLuc counter inactive.
`O=C(/C=C/c1cccs1)c1ccc(NC(=O)c2ccccc2F)cc1` gave ELG1 genotox inactive, NPC1 prom act inactive, FLuc counter 3µM, Rab9 promoter act inactive, ELG1 repair inh inconclusive and SMN2 splice enh inactive.
For Cc1ccc(-n2ncc(C(=O)NCc3ccccc3)c2C2CCN(C(=O)OC(C)(C)C)CC2)cc1 the results were FLuc counter inactive.
CC1=NOC(=O)/C1=C\c1ccc(-c2ccccc2Br)o1 was read as ELG1 genotox inactive, NPC1 prom act inactive, FLuc counter 11µM, Rab9 promoter act inactive, ELG1 repair inh inconclusive and SMN2 splice enh inactive.
`O=C(Cc1ccc(F)cc1)OCN1C(=O)c2ccccc2C1=O` gave ELG1 genotox inactive, NPC1 prom act inactive, FLuc counter inactive, Rab9 promoter act inactive and ELG1 repair inh inconclusive.
For COc1ccc(NC(=O)c2csc3c2CCCCC3)cc1 the results were FLuc counter 5.4µM and SMN2 splice enh 7.9µM.
`O=C(CNC(=O)Cc1ccccc1)N=Nc1c(O)[nH]c2ccccc12` gave ELG1 genotox inactive, NPC1 prom act inactive, FLuc counter inactive, Rab9 promoter act inactive and ELG1 repair inh inactive.
CC(C)OC(=O)CN1C(=O)S/C(=C/c2ccc(N3CCCCC3)o2)C1=O was read as ELG1 genotox inactive, NPC1 prom act inactive, FLuc counter 21.3µM, Rab9 promoter act inactive, ELG1 repair inh inconclusive and SMN2 splice enh inactive.
For CC[C@H](C)[C@H](NC(=O)[C@H](CCCN=C(N)N)NC(=O)[C@H](CCCN=C(N)N)NC(=O)[C@H](CC(C)C)NC(=O)[C@H](Cc1ccccc1)NC(=O)CNC(=O)CN)C(=O)N[C@@H](CCCN=C(N)N)C(=O)N1CCC[C@H]1C(=O)N[C@@H](CCCCN)C(=O)N[C@@H](CC(C)C)C(=O)N[C@@H](CCCCN)C(=O)O the results were SMN2 splice enh inactive.
O=C(Nc1ccccn1)C(=O)Nc1ccccn1 was read as ELG1 genotox 4.6µM, NPC1 prom act 1.4µM, FLuc counter 5.4µM, Rab9 promoter act 1.3µM and ELG1 repair inh inconclusive.
For CCn1c(SCC(=O)Nc2nc3ccc(OC)cc3s2)nc2c1c(=O)n(C)c(=O)n2C the results were ELG1 genotox inactive, NPC1 prom act inactive, FLuc counter inconclusive, Rab9 promoter act inactive, ELG1 repair inh 13µM and SMN2 splice enh inactive.
`Cc1nn(C)c(C(=O)Nc2ccc(S(=O)(=O)NC34CC5CC(CC(C5)C3)C4)cc2)c1Br` gave ELG1 genotox inactive, NPC1 prom act 1.4µM, FLuc counter inactive, Rab9 promoter act 1.6µM, ELG1 repair inh inconclusive and SMN2 splice enh 1µM.
CCCn1ccc2c(OCC(=O)Nc3ccc(F)cc3F)cccc2c1=O was read as FLuc counter inactive.
O=C(O)c1cc(-c2ccc(-c3c(-c4ccc5c(c4)OCO5)noc3-c3ccsc3)cc2)nc2ccccc12 was read as ELG1 genotox inactive, NPC1 prom act inconclusive, FLuc counter 19µM, Rab9 promoter act inactive and ELG1 repair inh inconclusive.
For Cc1cccc(NC(=O)COc2cccc3c2CCN(C)C3=O)c1C the results were ELG1 genotox inactive, NPC1 prom act inactive, FLuc counter inactive, Rab9 promoter act inactive, ELG1 repair inh inconclusive and SMN2 splice enh inactive.
`Cc1ccc(C(=O)COC(=O)c2cc(=O)[nH]c3ccccc23)cc1C` gave ELG1 genotox 20.6µM, NPC1 prom act inactive, FLuc counter 1.07µM, Rab9 promoter act inconclusive, ELG1 repair inh inconclusive and SMN2 splice enh inactive.
For O=C(Cc1csc(N2CCOCC2)n1)N/N=C/c1ccc(O)c(O)c1O the results were ELG1 genotox inactive, NPC1 prom act inactive, FLuc counter inconclusive, Rab9 promoter act inactive, ELG1 repair inh 13µM and SMN2 splice enh inactive.
